# In PubChem BioAssay AID898 (University of Pittsburgh Molecular Library Screening Center, 2007):
# Screen size: about 140,000 compounds; about 220 (0.16%) were called active. This excerpt belongs to a sample that is enriched for actives. Values without a mark were called inactive. Cut-off read from the data, not from the text of the source: active = inhibition above about 50%; inactive = the rest.
# Tested on: YopH tyrosine phosphatase [Yersinia enterocolitica]
# Assay: inhibition of Yersinia YopH phosphatase – biochemical, fluorescence Ex485/Em525, primary screen (AID 898)
# Conditions: active compounds read high, concentration not given here
row,SMILES,inhibition
1,O=C(c1cccs1)n1nc(NCc2ccccc2)nc1NCc1ccccc1,-28.9%
2,Cc1ccc(N(C(=O)c2ccc(CN3CCOCC3)o2)C(C(=O)NCCC(C)C)c2cccs2)c(C)c1 (centres undefined),-6.18%
3,COCCCNC(=O)Cn1cc(/C=C(\C#N)C(=O)N2CCN(c3ccccc3)CC2)c2ccccc21,-25.6%
4,Cc1ccccc1C(OCCN(C)C)C1CCCCC1 (centres undefined),-18.4%
5,CCCCNC(=O)C1CCC(CNS(=O)(=O)c2ccc(NC(C)=O)cc2)CC1 (centres undefined),-25.8%
6,CC(C)(C)C(=O)N1CCC[C@@]1(CO)C(=O)O,-12.8%
7,CC(=O)c1c(O)cc2n(c1=O)-c1ccc(Cl)cc1C2(C)C,-21.9%
8,C/C(=N\NC(=O)CCn1nc(C)cc1C)C(C)(C)C,-8.98%
9,C=CCOc1ccc(/C=N/NC(=O)C(C)Sc2ccccn2)cc1OCC (centres undefined),-28.1%
10,COc1ccccc1-c1nnc(NC(=O)c2ccc3ncsc3c2)o1,-9.55%
11,CN(C)c1ccc(/C=N/N(Cc2ccccc2)c2ccccc2)cc1,-23.4%
12,CCCCCOc1ccc(/C=C/C(=O)NCCc2nc3ccccc3[nH]2)cc1OC,-36.7%
13,Cc1ccccc1/[N+]([O-])=C/c1ccncc1,77.8% (active)
14,Cc1cc(C(=O)CSc2nc(N)cc(=O)[nH]2)c(C)n1-c1cccc(F)c1,-16.4%
15,O=C(NCCOc1ccccc1Cl)C(=O)Nc1ccccc1,-35.1%
16,O=C1NC(c2ccc(-c3ccccc3[N+](=O)[O-])o2)C(C(=O)c2ccc(Cl)cc2)C(O)(C(F)(F)F)N1 (centres undefined),-11.1%
17,Cc1ccc(NC(=O)CN(C)Cc2ccc(F)cc2)c([N+](=O)[O-])c1,-24.9%
18,Cc1cccc(CSc2ccc(-c3cccs3)nn2)c1,-8.04%
19,CC(C)Nc1nnc(SCC(=O)c2c[nH]c3ccccc23)s1,-37.7%
20,CC(C)(C)c1ccc(NC(=O)COC(=O)CCc2nc3ccccc3c(=O)[nH]2)cc1,-15.2%
21,CCOc1ncccc1C(=O)N(C)CC(=O)Nc1ccc(F)cc1,-16.5%
22,Cc1ccccc1Cn1nc(C)c(NC(=O)C(F)(F)F)c1C,-28.6%
23,O=C(Nc1nnc(SCc2ccccc2Cl)s1)c1cccc([N+](=O)[O-])c1,-19.7%
24,COc1cc(OC)cc(C(=O)N[C@H](C(=O)OCC(=O)NC(C)c2ccccc2)C(C)C)c1 (some centres undefined),-27.4%
